# Records with an inconclusive call do not appear. Calls of active or inactive are those of the source. Calls follow the shape of the dose curve; as a rule, active = well fitted cell-killing curve with a large enough effect; inconclusive = small, poorly fitted or top-dose-only effect, or effect the other way; inactive = no such curve, though single readings can be large or run the other way.
# Assay: Quantitative High-Throughput drug screen in 47 multiple myeloma cell lines against the NCATS MIPE library collection: Karpas25_ECACC cell viability assay (AID 1918968; also: nearly all actives have a fitted effect of over 35% in size)
# Settings: Karpas25 myeloma viability, CellTiter-Glo ATP, 48 h; series mostly up to 45.8 µM
# Outline: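 Inhibition of cell viability is measured here. Each line was plated at 500 cells per well, treated with MIPE 4.0 drugs, kept 48 hours at 37C, then assayed for ATP content by CellTiter-Glo luminescence.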
# Potency is read from the fitted curve at half-maximal effect.
row,SMILES,Potency
1,COc1ccc2c(c1OC)CN1CCc3cc4c(cc3C1C2)OCO4 (stereo not drawn),18700 nM (active)
2,CNC(=O)N1N=C(c2ccc(N)cc2)c2cc3c(cc2CC1C)OCO3 (stereo not drawn),9350 nM (active)
3,C[C@@H]1O[C@@H](O[C@H]2C[C@@H](O)[C@]3(CO)[C@H]4[C@H](O)C[C@]5(C)[C@@H](C6=CC(=O)OC6)CC[C@]5(O)[C@@H]4CC[C@]3(O)C2)[C@H](O)[C@H](O)[C@H]1O,37.2 nM (active)
4,Cc1cccc(C)c1NC(=O)CN1CCCC1=O,inactive
5,CC1=C2C[C@@H]3[C@@H](CC=C4C[C@@H](O)CC[C@@]43C)[C@@H]2CC[C@]12O[C@H]1C[C@H](C)CN[C@H]1[C@H]2C,inactive
6,COc1ccc(C(CN(C)C)C2(O)CCCCC2)cc1 (stereo not drawn),inactive
7,C[C@@H]1[C@@H](CC(C[C@H]2O[C@@H]3O[C@]4(C)CC[C@@H]5[C@H](C)CC[C@@H]([C@H]2C)[C@@]35OO4)C[S+](=O)([O-])c2ccc(COC(=O)N(C)C)cc2)O[C@@H]2O[C@]3(C)CC[C@H]4[C@H](C)CC[C@@H]1[C@@]24OO3 (stereo partly drawn),118 nM (active)
8,CCCC(C)(COC(N)=O)COC(=O)NC(C)C (stereo not drawn),inactive
9,CN(C)[C@@H]1C(=O)C(C(N)=O)=C(O)[C@@]2(O)C(=O)C3=C(O)c4c(O)cccc4[C@@](C)(O)[C@H]3C[C@@H]12,inactive
10,Cc1cc(SCc2sc(-c3ccc(C(F)(F)F)c(F)c3)nc2C)ccc1OCC(=O)O,16600 nM (active)
11,Fc1ccc(C(OCCN2CCN(CCCc3ccccc3)CC2)c2ccc(F)cc2)cc1,8330 nM (active)
12,O=C(O)C(=O)c1cn(Cc2ccccc2)c2ccc(-c3ccc(OC(F)(F)F)cc3)cc12,16600 nM (active)
13,O=C1CC[C@@]2(O)[C@H]3Cc4ccc(O)c5c4[C@@]2(CCN3CC2CC2)[C@H]1O5,inactive
14,C=C(C)[C@H]1Cc2c(ccc3c2O[C@@H]2COc4cc(OC)c(OC)cc4[C@@H]2C3=O)O1,46.9 nM (active)
15,Cn1cc(C2=C(c3cn(C4CCN(Cc5ccccn5)CC4)c4ccccc34)C(=O)NC2=O)c2ccccc21,8330 nM (active)
16,N[C@@H](Cc1ccc(N(CCCl)CCCl)cc1)C(=O)O,13200 nM (active)
17,Cc1sc2c(c1C)C(c1ccc(Cl)cc1)=N[C@@H](CC(=O)OC(C)(C)C)c1nnc(C)n1-2,526 nM (active)
18,C#CCN(C)[C@H](C)Cc1ccccc1,inactive
19,COC[C@H]1OC(=O)c2coc3c2[C@@]1(C)C1=C(C3=O)C2CCC(=O)[C@@]2(C)C[C@H]1OC(C)=O (stereo partly drawn),526 nM (active)
20,COC1(CS(=O)c2ccccc2)CCN(CCc2c[nH]c3ccc(F)cc23)CC1 (stereo not drawn),9350 nM (active)
21,CC(O)(CS(=O)(=O)c1ccc(F)cc1)C(=O)Nc1ccc(C#N)c(C(F)(F)F)c1 (stereo not drawn),264 nM (active)
22,O=c1[nH]c2ccccc2n1CCCN1CCC(n2c(=O)[nH]c3cc(Cl)ccc32)CC1,37.2 nM (active)
23,CNC(=O)c1ccc(N2C(=S)N(c3ccc(C#N)c(C(F)(F)F)c3)C(=O)C23CCC3)cc1F,2960 nM (active)
24,CN1CCN(C(=O)O[C@H]2c3nccnc3C(=O)N2c2ccc(Cl)cn2)CC1,inactive
25,C[C@@H]1[C@@H](C(=O)C[C@H]2O[C@@H]3O[C@]4(C)CC[C@@H]5[C@H](C)CC[C@@H]([C@H]2C)[C@@]35OO4)O[C@@H]2O[C@]3(C)CC[C@H]4[C@H](C)CC[C@@H]1[C@@]24OO3,52.6 nM (active)
26,NCC1(CC(=O)O)CCCCC1,inactive

# Assay: Quantitative High-Throughput drug screen in 47 multiple myeloma cell lines against the NCATS MIPE library collection: KMS27_JCRB cell viability assay (AID 1918970); also: nearly all actives have a fitted effect of over 30% in size
# Settings: KMS27 myeloma cells, CellTiter-Glo ATP viability, 48 h; series mostly up to 45.8 µM
# Outline: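 Viability inhibition screen, 48 h compound exposure, luminescent ATP read-out.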
row,SMILES,Potency
1,COc1ccc2c(c1OC)CN1CCc3cc4c(cc3C1C2)OCO4 (stereo not drawn),20900 nM (active)
2,CNC(=O)N1N=C(c2ccc(N)cc2)c2cc3c(cc2CC1C)OCO3 (stereo not drawn),3320 nM (active)
3,CN(C)CCc1ccc(O)cc1,inactive
4,C[C@@H]1O[C@@H](O[C@H]2C[C@@H](O)[C@]3(CO)[C@H]4[C@H](O)C[C@]5(C)[C@@H](C6=CC(=O)OC6)CC[C@]5(O)[C@@H]4CC[C@]3(O)C2)[C@H](O)[C@H](O)[C@H]1O,18.7 nM (active)
5,Cc1cccc(C)c1NC(=O)CN1CCCC1=O,inactive
6,CC1=C2C[C@@H]3[C@@H](CC=C4C[C@@H](O)CC[C@@]43C)[C@@H]2CC[C@]12O[C@H]1C[C@H](C)CN[C@H]1[C@H]2C,inactive
7,COc1ccc(C(CN(C)C)C2(O)CCCCC2)cc1 (stereo not drawn),inactive
8,C[C@@H]1[C@@H](CC(C[C@H]2O[C@@H]3O[C@]4(C)CC[C@@H]5[C@H](C)CC[C@@H]([C@H]2C)[C@@]35OO4)C[S+](=O)([O-])c2ccc(COC(=O)N(C)C)cc2)O[C@@H]2O[C@]3(C)CC[C@H]4[C@H](C)CC[C@@H]1[C@@]24OO3 (stereo partly drawn),187 nM (active)
9,CCCC(C)(COC(N)=O)COC(=O)NC(C)C (stereo not drawn),inactive
10,CN(C)[C@@H]1C(=O)C(C(N)=O)=C(O)[C@@]2(O)C(=O)C3=C(O)c4c(O)cccc4[C@@](C)(O)[C@H]3C[C@@H]12,inactive
11,COc1ccc(C(=O)c2c(C)n(CCN3CCOCC3)c3ccccc23)cc1,inactive
12,O=C(O)C(=O)c1cn(Cc2ccccc2)c2ccc(-c3ccc(OC(F)(F)F)cc3)cc12,inactive
13,O=C1CC[C@@]2(O)[C@H]3Cc4ccc(O)c5c4[C@@]2(CCN3CC2CC2)[C@H]1O5,inactive
14,C=C(C)[C@H]1Cc2c(ccc3c2O[C@@H]2COc4cc(OC)c(OC)cc4[C@@H]2C3=O)O1,296 nM (active)
15,Cn1cc(C2=C(c3cn(C4CCN(Cc5ccccn5)CC4)c4ccccc34)C(=O)NC2=O)c2ccccc21,18700 nM (active)
16,Cn1c(CCCC(=O)O)nc2cc(N(CCCl)CCCl)ccc21,inactive
17,N[C@@H](Cc1ccc(N(CCCl)CCCl)cc1)C(=O)O,3720 nM (active)
18,CC(C)CC(N(C)C)C1(c2ccc(Cl)cc2)CCC1 (stereo not drawn),inactive
19,Cc1sc2c(c1C)C(c1ccc(Cl)cc1)=N[C@@H](CC(=O)OC(C)(C)C)c1nnc(C)n1-2,52.6 nM (active)
20,COC[C@@H](NC(C)=O)C(=O)NCc1ccccc1,inactive
21,CN(C)CCN(C)CCc1ccc(Cl)c(Cl)c1,inactive
22,COC[C@H]1OC(=O)c2coc3c2[C@@]1(C)C1=C(C3=O)C2CCC(=O)[C@@]2(C)C[C@H]1OC(C)=O (stereo partly drawn),14800 nM (active)
23,CC(O)(CS(=O)(=O)c1ccc(F)cc1)C(=O)Nc1ccc(C#N)c(C(F)(F)F)c1 (stereo not drawn),2350 nM (active)
24,CNC(=O)c1ccc(N2C(=S)N(c3ccc(C#N)c(C(F)(F)F)c3)C(=O)C23CCC3)cc1F,inactive
25,CNCC(O)c1ccc(O)cc1 (stereo not drawn),inactive
26,CN1CCN(C(=O)O[C@H]2c3nccnc3C(=O)N2c2ccc(Cl)cn2)CC1,inactive
27,C[C@@H]1[C@@H](C(=O)C[C@H]2O[C@@H]3O[C@]4(C)CC[C@@H]5[C@H](C)CC[C@@H]([C@H]2C)[C@@]35OO4)O[C@@H]2O[C@]3(C)CC[C@H]4[C@H](C)CC[C@@H]1[C@@]24OO3,166 nM (active)

# Source: PubChem BioAssay (NCATS)
